Bioassay records deposited in PubChem by Center for Chemical Genomics, University of Michigan.
Dicer processing – blocks human Dicer maturation of pre-miR-21 | Q9UPY3 | cat-ELCCA pre-miR-21 Dicer processing, chemiluminescence; hits give high values | z-score at 25 µM | hit rate 6% among 47,000 | AID 1347074; in the data active = z-score above about 3, passing the limit was not always enough;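 note: plate controls were vehicle for no effect and no enzyme for full effect; higher signal means more uncleaved substrate so more Dicer inhibition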
* marks the source's active call; other numbers are inactive results; ! = not confirmed by another sample. This excerpt belongs to a sample that is enriched for hits.

SMILES | Dicer processing
Cc1onc(-c2c(Cl)cccc2Cl)c1C(=O)Nc1cccc(F)c1C(=O)Nc1ccc(F)cc1 | 0.19
CCOC(=O)c1cc(Sc2ccc(C)cc2)cc(C(=O)OCC)n1 | -0.69
O=C(O)c1ccccc1-c1c2ccc3cc(O)ccc3c2oc2c1ccc1cc(=O)ccc12 | 4.28*
CN1C(=O)CC(NCc2ccc(S(N)(=O)=O)cc2)C1=O (stereo not given) | 3.25*
OCC(CO)(CO)NC(=S)Nc1ccc(I)cc1 | 0.98
CC(c1ccccc1)c1nnc(N)s1 (stereo not given) | 0.97
COc1ccc(CN2CCN(Cc3ccc(Br)cc3)CC2)c(OC)c1 | 0.24
COc1ccc(CCN2C(=O)CSC2=Nc2c(Br)cc(F)cc2Br)cc1OC | -0.01
CCOc1ccc(-c2oc3ccc(C)cc3c(=O)c2O)cc1OC | -1.49
CC1CC(=O)N(C)c2ccccc2S1(=O)=O (stereo not given) | 3.95*
Cc1ccc(C(=O)n2nc(C)c(Sc3ncccn3)c2C)cc1 | -0.27
CC=C(C)C(=O)O[C@H]1[C@H](OC(C)=O)C2(CO)C(CC1(C)C)C1=CCC3C4(C)CCC(OC5O[C@H](C(=O)O)[C@@H](O[C@@H]6O[C@H](CO)[C@@H](O)[C@H](O)[C@H]6O)[C@H](O)[C@H]5O[C@@H]5O[C@H](CO)C(O)[C@H](O)[C@H]5O)[C@](C)(CO)C4CCC3(C)[C@]1(C)C[C@H]2O (stereo not given in full) | 0.57
COc1ccccc1C1C(C(=O)OCC2CCCO2)=C(C)NC2=C1C(=O)CCC2 (stereo not given) | -0.11
COC(=O)c1scc(S(=O)(=O)Cc2cccs2)c1N/N=C(\C#N)S(=O)(=O)c1cccs1 | 6
Cc1ccc(-c2nnc3c4ccccc4c(C)nn23)cc1S(=O)(=O)NCc1ccccc1 | 2.83
Cc1cc(C)c2c(c1)NC(=O)C2(O)CC(=O)c1cccs1 (stereo not given) | 3.44*
Cc1nc(N2CCN(c3cccc(Cl)c3)CC2)nc2c1C(=O)CC(c1ccco1)C2 (stereo not given) | 3.01*
O=C(c1c(F)cccc1F)N1CCN(c2cccc3[nH]ccc23)CC1 | 2.15
CC(C)c1nnc(NC(=O)Cn2c(=O)oc3ccccc32)s1 | 0.6
Cc1nc2ccccc2n1CCOc1ccccc1Cl | -0.03
CNCCCN1c2ccccc2CCc2ccccc21 | 5.62*!
Cc1ccc(NCN2C(=O)c3ccccc3C2=O)c(C)c1 | 0.9
Cc1ccc2nc(NC(=O)c3ccc([N+](=O)[O-])cc3)[nH]c(=O)c2c1 | 0.06
COC(=O)CC1=NN(c2nc3ccccc3[nH]2)C(=O)C1 | 5.31*
CCOc1ccccc1C1C(C(=O)OC)=C(C)NC2=C1C(=O)c1ccccc12 (stereo not given) | 0.84
SMILES | Dicer processing
CC1C/C(=N\Nc2ccc(Br)cc2)c2cc(Cl)ccc2S1 (stereo not given) | 3.25*
CC(C)n1cc(-c2nc(C(=O)NNS(=O)(=O)c3ccc(Cl)s3)cs2)c(=O)n(Cc2ccccc2)c1=O | -0.19
CCCCOC(=O)C1=C(C)NC2=C(C(=O)CC(C)(C)C2)C1c1ccc(OCC)c(OC)c1 (stereo not given) | -0.43
O=C(CCc1ccccc1)NN1CC(=O)N(c2cc(Cl)cc(Cl)c2)CC1=O | -0.43
COc1ccc(-c2c(C)nn3c4c(cnc23)C(=O)CC(C)(C)C4)cc1 | 2.3
CS(=O)(=O)Nc1cc(-c2nnc(Nc3ccc(O)cc3)c3ccccc23)ccc1N1CCOCC1 | 0.06
O=C(c1cccs1)c1cn(CCOc2ccc(F)cc2)c2ccccc12 | 3.46*
O=C1CC(c2ccccc2Cl)Nc2ccc3ccccc3c21 (stereo not given) | 1.82
Cc1ccc(Cn2c(C)cc(C)c(C#N)c2=O)cc1 | -0.64
CCOC(=O)c1c(C)n(-c2ccc(N(C)C)cc2)c2ccc(O)cc12 | 6.63*
N#C/C(=C\Nc1ccc(OC(F)(F)F)cc1)c1nc2ccccc2[nH]1 | -0.8
COc1ccc2c(ccc(/C=C3\Sc4ccccc4N3C)[n+]2C)c1 | -0.9
O=C(O)CSc1nnc2c(n1)[nH]c1ccccc12 | -0.46
Cc1n[nH]c(=O)nc1NCCCN(C)C | -1.37
S=C(Nc1cc(Cl)ccc1Cl)N1CCCCC1CCN1CCOCC1 (stereo not given) | -1.46
CCOC(=O)c1c(/N=C/C2=C(O)CC(c3cccs3)CC2=O)sc(C)c1C (stereo not given) | -1.69
O=C(c1ccccc1)n1cc2c(n1)-c1ccccc1CS2 | -1.24
O=C1N(c2cccc(C(F)(F)F)c2)C(=Nc2cccc(C(F)(F)F)c2)SC12CC2 | 0.24
CC1CCCC(C)N1C(=O)c1cc2nc(-c3cccs3)cc(C(F)(F)F)n2n1 (stereo not given) | -0.7
CCc1ccn2cc(-c3ccc(C)cc3)nc2c1 | 1.58
Cc1c(C(=O)Nc2ccc(Cl)cc2)cc(C(C)(C)C)n1-c1ccccc1 | 0.34
COc1ccc(C2CC(C(F)(F)F)n3ncc(C(N)=O)c3N2)cc1 (stereo not given) | 0.95
COc1ccccc1C1C(C(=O)OC2CCCC2)=C(C)NC2=C1C(=O)CC(C)(C)C2 (stereo not given) | -0.28
CCOc1cc(O)c(-c2n[nH]c(C)c2Oc2ccccc2)cc1CC | 2.44
COc1cc(CN2CCN(Cc3ccc(OC)cc3OC)CC2)cc(OC)c1 | 0.79
SMILES | Dicer processing
COc1ccc(-c2cnn3c(N)c(-c4ccc(Cl)cc4)cnc23)cc1OC | 0.57
Cc1onc(-c2c(Cl)cccc2Cl)c1C(=O)N=S(C)(=O)c1ccc(C(F)(F)F)cn1 (stereo not given) | -1.46
COC(=O)c1cn(CCOc2ccccc2)c2ccccc12 | 3.06*
O=C1CCC(=O)N1CNc1ccc(F)cc1F | 4.57*
CCOC(=O)C(=CNCCNc1ccc(C(F)(F)F)cc1[N+](=O)[O-])C(=O)OCC | -0.26
C=CCOC(=O)Oc1ccc2c(=O)c(Oc3cc(C)ccc3C)coc2c1 | 1.33
Cc1nn(-c2c(Cl)cc(C(F)(F)F)cc2Cl)c(C)c1C(N)=O | 0.27
Cc1c(CN(C)C(=O)CSc2nc3c(c(C(F)(F)F)n2)CCc2ccccc2-3)cnn1C | 1.99
CC1CC(=O)C2=C(C1)Nc1nc(C(F)(F)F)nn1C2c1ccccc1 (stereo not given) | 5.2*
CCOC(=O)c1cnc(-c2cccs2)nc1Nc1cccc(C(F)(F)F)c1 | -1.62
Cc1cccc(S(=O)(=O)Nc2cccc(-c3cn4ccc(C)cc4n3)c2)c1 | 1.42
Clc1ccc(Cn2nnc(N3CCCCC3)n2)cc1 | 14.5
O=C(Nc1ccc(OC(F)(F)F)cc1)Nc1cnn(-c2ccccc2)c1C(F)(F)F | 0.46
c1ccc(-c2nnc3sc(-c4cccs4)nn23)cc1 | -0.93
COc1ccc(-c2nc(S(=O)(=O)c3ccccc3)c(N3CCCCC3)o2)cc1OC | 1.46
Clc1cccc(NC2=NCCN=C(Nc3cccc(Cl)c3)SS2)c1 | -0.3
O=C(c1cc2n(n1)C(C(F)(F)F)CC(c1ccccc1)N2)N1CCOCC1 (stereo not given) | 3.6*
O=C(O)c1cc2n(n1)C(C(F)(F)F)CC(c1ccc(Cl)cc1)N2 (stereo not given) | 1.73
CCOC(=O)c1c(N/N=C\c2ccccc2[N+](=O)[O-])n[nH]c1C | 1.12
COc1ccc(O)c(C2=NN3C(C2)c2ccccc2OC3c2cccnc2)c1 (stereo not given) | -0.42
NC(=O)C1CCN(C(=O)CN2C(=O)c3cccc4cccc2c34)CC1 | -1
CN(C)/C=C/C(=O)c1cc(F)ccc1O | 0.62
O=c1[nH]c(=O)n(C2O[C@H](CO)[C@@H](O)[C@H]2O)cc1Br (stereo not given in full) | 1.43
CCOC(=O)/C(C#N)=C/c1ccc([N+](=O)[O-])s1 | -0.25
CC(=O)OC[C@H]1O[C@@H](N2CCCCC2)[C@H](OC(C)=O)[C@@H](OC(C)=O)[C@@H]1OC(C)=O | 0.82
SMILES | Dicer processing
O=S(=O)(NNc1ncnc2ccsc12)c1ccc(Cl)cc1 | 0.21
c1ccc(-c2nn3c(-c4ccccc4)nnc3c3ccccc23)cc1 | 4.55*
O=C(Nc1nc2ccsc2c(=O)s1)c1ccco1 | 0.51
O=C(Nc1ccc(F)cc1)c1cc2ccccc2o1 | -0.2
C=CCSc1ncnc2c1sc1nc(C)cc(C)c12 | 3.08*
Oc1ccccc1-c1nc(/C=C/c2cccs2)nn1-c1ccccc1 | 2.96
Nc1nc(Cc2cc3ccccc3[nH]2)nc(NC2CCCCC2)n1 | 4.05*
NNC(=O)Cn1nnc(-c2ccccc2C(F)(F)F)n1 | 0.88
O=C(CSc1nnc2c(n1)[nH]c1ccccc12)Nc1nnc(-c2ccccc2)s1 | -0.6
CCOc1ccc(Nc2ncnc3sc4c(c23)CCCC4)cc1 | -0.2
COc1ccc(Cc2nnc(SCc3ccc(Cl)cc3)o2)cc1 | 1.87
